For some assays here: Potency and affinity values are given separately. Active and inactive are the calls of the source. Unless noted, the rule behind the calls is not given here.
What was measured:
[1] = antimalarial activity against Dd2 strain (AID 2302;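 active = growth inhibition above 50% at the single 2 µM test dose, taken to imply half-maximal potency below 2 µM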;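 note: 0% = DMSO untreated growth and 100% = chloroquine plus artemisinin killed control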); conditions: P. falciparum Dd2 in RBCs, LDH growth readout, 72 h; at 2 µM; hits give high values
[2] = human hepatoma cell viability loss – ATP luminescence, cytotoxicity control for P. falciparum antimalarial project, primary screen (AID 2303;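 active = inhibition above 50%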;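 note: 0% = DMSO wells and 100% = digitonin-killed cells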); conditions: HepG2 viability, 24-48 h, at 10 µM, hits give high values
[3] = molecular target: L-lactate dehydrogenase (Plasmodium falciparum (isolate CDC / Honduras)) (UniProt Q27743); experiment: PfLDH activity inhibition – cell lysate, 3D7 strain, counter-screen for P. falciparum growth inhibition project (AID 2304);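 note: 0% = vehicle and 100% = reference inhibitor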; conditions: P. falciparum 3D7 crude extract, LDH APAD/NBT absorbance; at 2 µM; hits give high values
Chain of L-lactate dehydrogenase (Plasmodium falciparum (isolate CDC / Honduras)) (Q27743 whole entry, looked up): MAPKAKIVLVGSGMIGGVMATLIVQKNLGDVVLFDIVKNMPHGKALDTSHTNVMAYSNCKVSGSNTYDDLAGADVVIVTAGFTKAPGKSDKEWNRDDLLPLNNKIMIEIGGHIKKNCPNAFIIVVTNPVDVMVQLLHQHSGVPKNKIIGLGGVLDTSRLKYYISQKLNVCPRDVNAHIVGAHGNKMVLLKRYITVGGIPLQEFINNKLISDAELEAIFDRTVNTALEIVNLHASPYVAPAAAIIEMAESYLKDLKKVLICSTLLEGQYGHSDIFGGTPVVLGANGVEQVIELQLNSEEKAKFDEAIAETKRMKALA

[4] = inhibition of 3D7 malaria parasite growth – strain 3D7 (AID 2306);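 note: 0% = DMSO wells and 100% = chloroquine plus artemisinin control wells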; conditions: P. falciparum 3D7 erythrocytic growth, LDH absorbance, 72 h; at 2 µM; hits give high values
[5] = molecular target: Calcium-dependent protein kinase 1 (Plasmodium falciparum (isolate 3D7)) (UniProt P62344); experiment: PfCDPK1 kinase inhibitors, biochemical, TCAMS library (AID 1159585; cut-off not given, nearly all actives have IC50 up to about 0.98 µM;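 note: inhibitors leave more ATP so luminescence rises with inhibition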); conditions: recombinant PfCDPK1, Kinase-Glo ATP depletion luminescence
Chain of Calcium-dependent protein kinase 1 (Plasmodium falciparum (isolate 3D7)) (P62344 whole entry, looked up): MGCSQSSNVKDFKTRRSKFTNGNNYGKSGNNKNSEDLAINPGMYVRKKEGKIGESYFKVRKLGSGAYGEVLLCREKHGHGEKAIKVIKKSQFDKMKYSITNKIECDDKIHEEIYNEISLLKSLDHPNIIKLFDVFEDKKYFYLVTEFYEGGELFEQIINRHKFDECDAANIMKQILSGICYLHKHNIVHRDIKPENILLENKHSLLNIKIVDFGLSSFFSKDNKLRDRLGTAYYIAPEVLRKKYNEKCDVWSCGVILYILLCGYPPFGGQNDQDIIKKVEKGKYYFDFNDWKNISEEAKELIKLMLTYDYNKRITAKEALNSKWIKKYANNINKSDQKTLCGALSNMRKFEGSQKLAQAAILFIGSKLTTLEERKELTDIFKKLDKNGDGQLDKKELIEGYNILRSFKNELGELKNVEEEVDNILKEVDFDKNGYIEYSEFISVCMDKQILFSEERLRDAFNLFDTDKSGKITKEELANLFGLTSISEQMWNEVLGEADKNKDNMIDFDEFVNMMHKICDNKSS

[6] = molecular target: Plasmodium falciparum protein kinase 6 (PK6, PF3D7_1337100) (UniProt Q8IDW1); experiment: PfPK6 kinase inhibitors, biochemical, TCAMS library (AID 1159586); conditions: recombinant PfPK6, Kinase-Glo ATP depletion luminescence
Chain of Plasmodium falciparum protein kinase 6 (PK6, PF3D7_1337100) (Q8IDW1 1-305): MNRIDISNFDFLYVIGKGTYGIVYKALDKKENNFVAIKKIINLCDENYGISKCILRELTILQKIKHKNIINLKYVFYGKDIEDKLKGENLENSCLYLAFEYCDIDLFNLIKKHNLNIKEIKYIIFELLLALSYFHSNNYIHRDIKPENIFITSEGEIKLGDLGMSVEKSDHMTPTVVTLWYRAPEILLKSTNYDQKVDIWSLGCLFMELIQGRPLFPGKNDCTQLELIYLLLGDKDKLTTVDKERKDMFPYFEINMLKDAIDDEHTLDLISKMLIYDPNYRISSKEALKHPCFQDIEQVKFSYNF

[7] = molecular target: Protein kinase 7 (PK7), Plasmodium falciparum 3D7 (PF3D7_0213400) (UniProt Q7YTF7); experiment: inhibition of Plasmodium PK7 catalytic activity – biochemical, TCAMS antimalarial set, Kinase-Glo luminescence (AID 1159587); conditions: recombinant PfPK7, Kinase-Glo ATP depletion luminescence
Chain of Protein kinase 7 (PK7), Plasmodium falciparum 3D7 (PF3D7_0213400) (Q7YTF7 1-343): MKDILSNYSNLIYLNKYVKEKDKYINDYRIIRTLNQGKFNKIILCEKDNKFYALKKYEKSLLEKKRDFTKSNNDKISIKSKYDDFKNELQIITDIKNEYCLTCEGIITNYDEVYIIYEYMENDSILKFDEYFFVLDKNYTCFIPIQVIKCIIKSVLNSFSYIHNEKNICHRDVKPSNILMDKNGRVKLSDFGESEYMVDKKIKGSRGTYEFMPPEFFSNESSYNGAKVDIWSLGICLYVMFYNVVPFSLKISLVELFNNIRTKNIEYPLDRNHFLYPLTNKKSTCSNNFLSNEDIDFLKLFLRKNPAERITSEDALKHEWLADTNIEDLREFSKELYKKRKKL

[8] = molecular target: Calcium-dependent protein kinase 4 (Plasmodium falciparum (isolate 3D7)) (UniProt Q8IBS5); experiment: PfCDPK4 kinase inhibitors, biochemical, TCAMS library (AID 1159588; cut-off not given, nearly all actives have IC50 up to about 0.91 µM); conditions: recombinant PfCDPK4, Kinase-Glo ATP depletion luminescence
Chain of Calcium-dependent protein kinase 4 (Plasmodium falciparum (isolate 3D7)) (Q8IBS5 whole entry, looked up): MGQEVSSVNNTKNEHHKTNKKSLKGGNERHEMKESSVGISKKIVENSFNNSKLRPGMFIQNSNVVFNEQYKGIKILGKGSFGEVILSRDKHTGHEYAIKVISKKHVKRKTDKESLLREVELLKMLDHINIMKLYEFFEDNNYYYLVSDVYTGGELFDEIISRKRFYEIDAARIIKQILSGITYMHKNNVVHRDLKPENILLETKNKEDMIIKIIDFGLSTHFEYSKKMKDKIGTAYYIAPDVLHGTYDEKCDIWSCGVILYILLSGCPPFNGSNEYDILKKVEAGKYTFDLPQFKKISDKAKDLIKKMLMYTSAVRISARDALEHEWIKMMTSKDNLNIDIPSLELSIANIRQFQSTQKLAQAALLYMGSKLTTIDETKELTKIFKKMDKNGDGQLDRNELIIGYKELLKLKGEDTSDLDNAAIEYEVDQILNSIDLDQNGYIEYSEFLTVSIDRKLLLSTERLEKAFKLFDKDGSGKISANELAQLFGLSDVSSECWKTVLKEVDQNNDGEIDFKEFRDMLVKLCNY

Cc1cccc(NC(=S)NC2CCN(CCCCCNC(=O)/C=C/c3ccc(Cl)c(Cl)c3)CC2)c1
active: growth inhibition [4] 97%
inactive: growth inhibition [1] 19% | inhibition [2] 14% | inhibition [3] 4% | outcome [5] | outcome [6] | outcome [7] | outcome [8]

FC(F)(F)c1cccc2c(NN=Cc3ccccc3)ccnc12
active: growth inhibition [1] 90% | growth inhibition [4] 101%
inactive: inhibition [2] 10% | inhibition [3] -4% | outcome [5] | outcome [6] | outcome [7] | outcome [8]

N#Cc1ccc(N(CCOC(=O)c2ccc(Br)s2)Cc2ccccc2C(F)(F)F)cc1C(F)(F)F
active: growth inhibition [4] 82%
inactive: growth inhibition [1] 48% | inhibition [2] 8% | inhibition [3] 3% | outcome [5] | outcome [6] | outcome [7] | outcome [8]

Cc1cccc2[nH]c(-c3ccc(-c4ccc(CN5CCC(CCN6CCCCC6)CC5)cc4)cc3)nc12
active: growth inhibition [1] 100% | inhibition [2] 99% | growth inhibition [4] 100%
inactive: inhibition [3] 6% | outcome [5] | outcome [6] | outcome [7] | outcome [8]

O=C(NC1CCCCN(Cc2ccccc2O)C1)c1cc(F)cc(F)c1 (stereo not given)
inactive: inhibition [2] 7% | inhibition [3] 0% | outcome [5] | outcome [6] | outcome [7] | outcome [8]
active: growth inhibition [1] 52% | growth inhibition [4] 89%

CO/C(=C\C=C\c1cc2cc(Cl)c(Cl)cc2[nH]1)C(=O)NCCCN1CCN(c2cccc(Cl)c2)CC1
active: growth inhibition [1] 77% | inhibition [2] 58% | growth inhibition [4] 100%
inactive: inhibition [3] 3% | outcome [5] | outcome [6] | outcome [7] | outcome [8]

CCN(C)c1cc(C(=O)N[C@@H](Cc2ccccc2)[C@H](O)CNC(C)(C)c2cccc(OC)c2)cc(N2CCCC2=O)c1
active: growth inhibition [1] 81% | growth inhibition [4] 100%
inactive: inhibition [2] -1% | inhibition [3] 1% | outcome [5] | outcome [6] | outcome [7] | outcome [8]

O=C(/C=C/c1ccc(Cl)c(Cl)c1)NCCCCCN1CCCN(C(=S)Nc2ccc(Cl)c(Cl)c2)CC1
active: growth inhibition [4] 96%
inactive: growth inhibition [1] -3% | inhibition [2] 16% | inhibition [3] -3% | outcome [5] | outcome [6] | outcome [7] | outcome [8]

CN1CCC(N(C)C(=O)C=Cc2cn(-c3ccccc3)nc2-c2cc3ccccc3o2)CC1
inactive: growth inhibition [1] 5% | inhibition [2] 38% | inhibition [3] 2% | outcome [5] | outcome [6] | outcome [7] | outcome [8]
active: growth inhibition [4] 92%

CNC(=O)Cc1ccc(C(=O)Nc2cccc(-c3ccc(-c4nc5c(C)cccc5[nH]4)s3)c2)cc1
inactive: growth inhibition [1] 25% | inhibition [3] 0% | outcome [5] | outcome [6] | outcome [7] | outcome [8]
active: inhibition [2] 66% | growth inhibition [4] 91%

CCOC(=O)c1ccc2nc(-c3ccc(C(=O)NCc4ccc(C(C)(C)C)cc4)cc3)[nH]c2c1
inactive: growth inhibition [1] 34% | inhibition [2] -9% | inhibition [3] -3% | outcome [5] | outcome [6] | outcome [7] | outcome [8]
active: growth inhibition [4] 94%

CCN1CCN(c2cc(C)c3cc(NC(=O)c4cccc(OC)c4)ccc3n2)CC1
active: growth inhibition [4] 99%
inactive: growth inhibition [1] 15% | inhibition [2] 5% | inhibition [3] 3% | outcome [5] | outcome [6] | outcome [7] | outcome [8]

COc1ccc(C2=CCN(c3ccc(Cl)c(Cl)c3)C2=O)cc1OCCN1CCCCC1
inactive: inhibition [2] 19% | inhibition [3] -2% | outcome [5] | outcome [6] | outcome [7] | outcome [8]
active: growth inhibition [1] 99% | growth inhibition [4] 97%

COc1ccc(NC(=O)Nc2ccc(Nc3nc(C)cc(N(C)C)n3)cc2)cc1
inactive: inhibition [2] 11% | inhibition [3] -3% | outcome [5] | outcome [6] | outcome [7] | outcome [8]
active: growth inhibition [1] 99% | growth inhibition [4] 102%

CN(C)Cc1c(O)ccc2[nH]c(-c3ccc(OC(F)(F)F)cc3)nc12
active: growth inhibition [1] 97% | growth inhibition [4] 101%
inactive: inhibition [2] 24% | inhibition [3] -3% | outcome [5] | outcome [6] | outcome [7] | outcome [8]

CCOC(=O)c1ccc(NC(=O)NNC(=O)c2ccc(CCN3CCC(c4nc(COCC(F)(F)F)c(-c5ccc(F)cc5)o4)CC3)cc2)cc1
active: growth inhibition [1] 67% | growth inhibition [4] 103%
inactive: inhibition [2] 10% | inhibition [3] 0% | outcome [5] | outcome [6] | outcome [7] | outcome [8]

NC(=O)c1cccc(Nc2nccc(Nc3ccc(Oc4c(Cl)cccc4Cl)c(Cl)c3)n2)c1
inactive: growth inhibition [1] 17% | inhibition [2] 2% | inhibition [3] 5% | outcome [5] | outcome [6] | outcome [7] | outcome [8]
active: growth inhibition [4] 93%

COc1cc(NC(=O)N2CCOC(CCN3CCC(c4ccccc4)CC3)(c3ccc(Cl)c(Cl)c3)C2)cc(OC)c1OC (stereo not given)
inactive: inhibition [2] 15% | inhibition [3] -2% | outcome [5] | outcome [6] | outcome [7] | outcome [8]
active: growth inhibition [1] 73% | growth inhibition [4] 93%

COc1cc2nc(Nc3ccc4c(c3)OCCO4)nc(N)c2cc1OC
inactive: inhibition [2] 13% | inhibition [3] -3% | outcome [5] | outcome [6] | outcome [7] | outcome [8]
active: growth inhibition [1] 80% | growth inhibition [4] 101%

Cc1cc(N2CCC(N(C)C)C2)nc(Nc2ccc(Cl)cc2)n1 (stereo not given)
inactive: growth inhibition [1] 17% | inhibition [2] 11% | inhibition [3] 2% | outcome [5] | outcome [6] | outcome [7] | outcome [8]
active: growth inhibition [4] 99%

CCc1c[nH]c2c(N3CCCC3=O)cc(C(=O)N[C@@H](Cc3ccccc3)[C@H](O)CNC3CCCCC3)cc12
inactive: inhibition [2] 12% | inhibition [3] -1% | outcome [5] | outcome [6] | outcome [7] | outcome [8]
active: growth inhibition [1] 98% | growth inhibition [4] 100%

COc1ccc2nc(N3CCNCC3)nc(NCCCc3ccccc3)c2c1
inactive: growth inhibition [1] 43% | inhibition [2] 31% | inhibition [3] -3% | outcome [5] | outcome [6] | outcome [7] | outcome [8]
active: growth inhibition [4] 100%

CN(CCCCNC(=O)c1ccc(-c2ccccc2)cc1)C1CCc2c(O)cccc2C1 (stereo not given)
inactive: growth inhibition [1] 21% | inhibition [2] 24% | inhibition [3] 0% | outcome [5] | outcome [6] | outcome [7] | outcome [8]
active: growth inhibition [4] 102%

Fc1cccc(Nc2nc(NCc3ccc(Cl)c(Cl)c3)nc(Nc3cccc(F)c3)n2)c1
active: growth inhibition [4] 99%
inactive: growth inhibition [1] 7% | inhibition [2] -5% | inhibition [3] 3% | outcome [5] | outcome [6] | outcome [7] | outcome [8]

O=C(NCCN1CCCC1)c1cccc(-c2ccc(-c3nc4ccc(F)cc4[nH]3)cc2)c1
active: growth inhibition [1] 85% | growth inhibition [4] 99%
inactive: inhibition [2] 33% | inhibition [3] -3% | outcome [5] | outcome [6] | outcome [7] | outcome [8]

CN1CCN(S(=O)(=O)c2ccc3nccc(Nc4ccc(Oc5ccccc5)cc4)c3c2)CC1
active: growth inhibition [1] 91% | growth inhibition [4] 98%
inactive: inhibition [2] -9% | inhibition [3] -3% | outcome [5] | outcome [6] | outcome [7] | outcome [8]

COc1cc(NC(=O)c2c(-c3c(F)cccc3Cl)noc2C)c(OC)cc1Cl
active: growth inhibition [4] 89%
inactive: growth inhibition [1] 17% | inhibition [2] -12% | inhibition [3] 5% | outcome [5] | outcome [6] | outcome [7] | outcome [8]

O=C(NC1CCN(c2ccnc(Nc3ccc(F)cc3)n2)C1)c1cc2ccccc2s1 (stereo not given)
inactive: inhibition [2] 6% | inhibition [3] -8% | outcome [5] | outcome [6] | outcome [7] | outcome [8]
active: growth inhibition [1] 80% | growth inhibition [4] 99%

Cc1ccccc1Cn1c(CN2CCC(C(=O)NC3CC3)CC2)cc2ccccc21
active: growth inhibition [1] 96% | growth inhibition [4] 97%
inactive: inhibition [2] 7% | inhibition [3] -2% | outcome [5] | outcome [6] | outcome [7] | outcome [8]

CC(C)CN1CCN(CCNc2c3ccccc3nc3ccccc23)CC1
active: growth inhibition [1] 79% | growth inhibition [4] 97%
inactive: inhibition [2] 26% | inhibition [3] 0% | outcome [5] | outcome [6] | outcome [7] | outcome [8]

COc1ccc2nccc([C@@H](O)CN3CCC(NCc4ccc5c(c4)NC(=O)C(C)S5)CC3)c2c1 (stereo not given in full)
inactive: inhibition [2] 7% | inhibition [3] 2% | outcome [5] | outcome [6] | outcome [7] | outcome [8]
active: growth inhibition [1] 72% | growth inhibition [4] 99%

CN=C(NO)NCCN(C)C
active: growth inhibition [4] 88%
inactive: growth inhibition [1] -5% | inhibition [2] -1% | inhibition [3] -2% | outcome [5] | outcome [6] | outcome [7] | outcome [8]

COc1ccc(C2CC(c3cccs3)=NN2C(=O)c2ccco2)cc1OC (stereo not given)
active: growth inhibition [1] 97% | growth inhibition [4] 101%
inactive: inhibition [2] -3% | inhibition [3] 4% | outcome [5] | outcome [6] | outcome [7] | outcome [8]

O=C(Nc1ccc(-c2nc3ccccc3[nH]2)cc1)c1ccc(N2CCOCC2)c([N+](=O)[O-])c1
active: growth inhibition [4] 101%
inactive: growth inhibition [1] 28% | inhibition [2] 47% | inhibition [3] -8% | outcome [5] | outcome [6] | outcome [7] | outcome [8]

COc1ccc(NC(=O)[C@H](CC(C)C)Nc2cc(C)nc(NCCc3cccs3)n2)cc1
active: growth inhibition [1] 68% | growth inhibition [4] 100%
inactive: inhibition [2] 5% | inhibition [3] 4% | outcome [5] | outcome [6] | outcome [7] | outcome [8]

Cc1cc(N)c2cc(NC(=O)/C=C/c3ccccc3)ccc2n1
active: growth inhibition [1] 68% | growth inhibition [4] 102%
inactive: inhibition [2] 20% | inhibition [3] 0% | outcome [5] | outcome [6] | outcome [7] | outcome [8]

Fc1ccc2cc(C=Cc3ccncc3)[nH]c2c1
active: growth inhibition [1] 89% | growth inhibition [4] 100%
inactive: inhibition [2] -10% | inhibition [3] 0% | outcome [5] | outcome [6] | outcome [7] | outcome [8]

CC1(C)CC(NCCCCCCCOc2ccc(OCc3ccccc3)cc2)CC(C)(C)N1
active: growth inhibition [1] 73% | inhibition [2] 99% | growth inhibition [4] 100%
inactive: inhibition [3] 0% | outcome [5] | outcome [6] | outcome [7] | outcome [8]

CCOc1cccc(C(=O)Nc2cccc(CN3CCCN(Cc4cccc(O)c4)CC3)c2)c1
active: growth inhibition [4] 85%
inactive: growth inhibition [1] 18% | inhibition [2] 17% | inhibition [3] -3% | outcome [5] | outcome [6] | outcome [7] | outcome [8]

O=C(Cn1c(SCc2cccc(F)c2F)cc(=O)c2ccccc21)N(Cc1ccc(-c2ccc(C(F)(F)F)cc2)cc1)C1CCN(CCO)CC1
active: growth inhibition [1] 81% | inhibition [2] 50% | growth inhibition [4] 89%
inactive: inhibition [3] 4% | outcome [5] | outcome [6] | outcome [7] | outcome [8]
